In the library only some 19% were active in any assay of this set; here they are far more common.
RORgamma inh – qHTS for inhibitors of ROR gamma transcriptional activity | actives 5.4% (n = 310,000) | Potency, µM (series often up to 53.6 µM), for the others: at the highest dose activity change, negative = inhibition, actives largely listed as inhibitors | Drosophila S2 Gal4-RORgamma UAS-luciferase reporter, 20 h | Nuclear receptor ROR-gamma (Mus musculus), P51450; further: nearly all actives have a fitted effect of over 60% in size
Target sequence (P51450 whole entry, looked up, the tested form may be a part): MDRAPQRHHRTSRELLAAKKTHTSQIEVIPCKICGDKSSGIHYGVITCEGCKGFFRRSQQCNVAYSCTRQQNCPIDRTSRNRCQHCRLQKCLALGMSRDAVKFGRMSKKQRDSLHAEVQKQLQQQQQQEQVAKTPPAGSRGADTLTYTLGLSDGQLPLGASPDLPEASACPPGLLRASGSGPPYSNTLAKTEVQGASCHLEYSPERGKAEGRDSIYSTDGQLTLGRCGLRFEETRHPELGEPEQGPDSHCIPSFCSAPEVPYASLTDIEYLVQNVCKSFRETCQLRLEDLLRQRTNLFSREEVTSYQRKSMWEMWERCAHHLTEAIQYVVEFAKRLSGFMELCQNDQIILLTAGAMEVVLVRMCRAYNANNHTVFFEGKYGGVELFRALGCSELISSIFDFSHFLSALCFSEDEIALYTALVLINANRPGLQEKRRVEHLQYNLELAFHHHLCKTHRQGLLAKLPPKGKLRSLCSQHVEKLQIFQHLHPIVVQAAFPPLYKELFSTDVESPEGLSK
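Schneider cells (Drosophila), stable Gal4 DBD–ROR gamma + UAS-luc; 1 hr cmpd preincubation; Cu2+ induction 700 uM final; 20 hr ambient; luminescence.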
Gal4-VP16 FLuc – VP16 counterscreen qHTS for inhibitors of ROR gamma transcriptional activity; Drosophila S2 Gal4-VP16 UAS-luciferase, luminescence, 20 h; Potency, µM (top dose mostly 53.6 µM), for inactives: top-dose activity, negative = inhibition, most hits filed as inhibitors; actives 3.5% (n = 310,000); AID 2546, 2010;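 further: Gal4-VP16 expression switched on by copper sulfate through the metallothionein promoter; nearly all actives have a fitted effect of over 50% in size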
TDP1 cell CPT – qHTS for Inhibitors of human tyrosyl-DNA phosphodiesterase 1 (TDP1): qHTS in cells in presence of CPT | chicken DT40 Tdp1-/-;hTDP1 cells + 20 nM CPT, ATP luminescence, 48 h | Potency, µM (titrated, usually from 46.2 µM), for inactives: at the top dose activity change, negative = growth inhibition, most hits filed as inhibitors | actives 12% (n = 420,000) | AID 686979, 2013; further: nearly all actives have a fitted effect of over 55% in size
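Chicken DT40 Tdp1-/- cells complemented with human TDP1, 400 cells/well, exposed to compounds plus 20 nM camptothecin for at least 48 h at 37 C; viability read as ATP content by CellTiter-Glo luminescence.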
TDP1 cell noCPT – qHTS for Inhibitors of human tyrosyl-DNA phosphodiesterase 1 (TDP1): qHTS in cells in absence of CPT; actives 15% (n = 420,000); DT40 Tdp1-/- hTDP1 cells, no CPT, ATP luminescence, 48 h; Potency, µM (doses to about 46.2 µM), for inactives: at the top dose activity change, negative = growth inhibition, most hits filed as inhibitors; further: nearly all actives have a fitted effect of over 55% in size
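Growth kinetics read by CellTiter-Glo luminescence after ≥48 hr at 37 °C. Cells: DT40 Tdp1-/- stably carrying human TDP1, 400 per well, compound exposure in the absence of CPT (DMSO vehicle).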
TDP1 block – qHTS Assay for Inhibitors of Tyrosyl-DNA Phosphodiesterase (TDP1); Tyrosyl-DNA phosphodiesterase 1 (Homo sapiens), Q9NUW8; recombinant TDP1, AlphaScreen DNA substrate cleavage; Potency, µM (titrated, usually from 130 µM), inactives show top-dose activity change, negative = inhibition, most hits filed as inhibitors; actives 0.28% (n = 350,000); further: nearly all actives have a fitted effect of over 40% in size
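Recombinant human Tdp1 (E. coli-expressed, 1 nM final) preincubated with compounds 15 min at room temperature, then 5'-biotin/3'-phosphotyrosine-FITC DNA substrate (15 nM final) added for 5 min. AlphaScreen beads (10 ug/ml final) added 10 min; cleavage lowers signal.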
* hit, by the source's call; ! = not active in a repeat; [ ] = another dose, or the depositor's remark. The call rests on the fitted dose curve; in most records, active means well fitted curve in the direction sought with a large enough effect; inconclusive means small, poorly fitted or top-dose-only effect, or another doubt; inactive means no such curve, though single readings can be large; an effect the other way counts as inactive or inconclusive. On the % scale 0 is the no-effect control and ±100 the full control effect; potency means the concentration at half of the fitted maximal effect.

`O=C(NCc1ccncc1)c1csc([C@@H]2C[C@H](O)[C@@H](CO)O2)n1` gave TDP1 cell CPT -15% and TDP1 cell noCPT -2%.
For CCOC(=O)C1(C)/C(=N/Nc2ccccc2OC)C(=O)C(=O)N1c1ccccc1 (stereo not drawn) the results were RORgamma inh inconclusive, Gal4-VP16 FLuc 8%, TDP1 cell CPT 23µM*, TDP1 cell noCPT 13µM* and TDP1 block 10%.
`O=C(NNS(=O)(=O)c1ccc([N+](=O)[O-])cc1)c1cnn(-c2ccccc2)c1-n1cccc1` gave RORgamma inh 26%, Gal4-VP16 FLuc 13%, TDP1 cell CPT 0.46µM*, TDP1 cell noCPT 0.46µM* and TDP1 block 0%.
`CCOc1ccc(-c2nnc(N3CCCCC3)c3ccccc23)cc1` gave RORgamma inh 11%, Gal4-VP16 FLuc -8%, TDP1 cell CPT 23µM*, TDP1 cell noCPT 16µM* and TDP1 block 0%.
`Cc1cc(Br)c2c(c1)[C@](O)(c1cn(C)c3ccccc13)C(=O)N2C` gave TDP1 cell CPT 16µM* and TDP1 cell noCPT 23µM*.
For COc1ccc(NC(=O)[C@@H]2CCCN2C(=O)[C@@H]2Cc3ccccc3CN2C(=O)OC(C)(C)C)cc1 the results were RORgamma inh 1%, Gal4-VP16 FLuc 4%, TDP1 cell CPT -22%, TDP1 cell noCPT 23µM* and TDP1 block 8%.
Screening Cc1cc(NS(=O)(=O)c2ccc(NC(=S)NCc3ccccc3)cc2)no1 returned RORgamma inh 29%, Gal4-VP16 FLuc 2%, TDP1 cell CPT -7%, TDP1 cell noCPT -5% and TDP1 block 0%.
`CCc1cccc(C)c1Nc1c(-c2cccs2)nc2ncccn12` gave TDP1 cell CPT inconclusive, TDP1 cell noCPT 16µM* and TDP1 block 5%.
Screening CC(C)(C)c1nc(NCCN2CCOCC2)c2nnn(Cc3ccccc3Cl)c2n1 returned RORgamma inh -43%, Gal4-VP16 FLuc inconclusive, TDP1 cell CPT 10µM*, TDP1 cell noCPT 10µM* and TDP1 block 4%.
`N#CCN(C(=O)COC(=O)CCCNC(=O)c1ccc(Cl)cc1)c1ccccc1` gave TDP1 cell CPT -7%, TDP1 cell noCPT -28% and TDP1 block 0%.
Screening O=C(c1ccc(N2CCCCC2)c([N+](=O)[O-])c1)N1CCN(c2ccccn2)CC1 returned RORgamma inh inconclusive, Gal4-VP16 FLuc inconclusive, TDP1 cell CPT -28%, TDP1 cell noCPT inconclusive and TDP1 block 8%.
For O=Nc1c(O)n(Cc2ccccc2)c2ccccc12 the results were RORgamma inh -6%, Gal4-VP16 FLuc -12%, TDP1 cell CPT -3% and TDP1 cell noCPT -1%.
Screening COc1ccc(CCNC(=O)C(=O)NCc2cccs2)cc1OC returned RORgamma inh 22%, Gal4-VP16 FLuc 3%, TDP1 cell CPT inconclusive, TDP1 cell noCPT 29µM* and TDP1 block 0%.
Fc1ccc(Sc2nc(-c3ccccc3)nnc2C(F)(F)F)cc1 was read as RORgamma inh 5.6µM*, Gal4-VP16 FLuc 7.1µM*, TDP1 cell CPT 5.8µM*, TDP1 cell noCPT 13µM* and TDP1 block 3%.
For Cc1c(S(=O)(=O)N(C)C2CCCCC2)c(=O)n(C)c(=O)n1C the results were TDP1 cell CPT 4% and TDP1 cell noCPT -5%.
Screening O=C(Cc1cccs1)Nc1nc(-c2ccc(F)cc2F)cs1 returned RORgamma inh -4%, Gal4-VP16 FLuc -23%, TDP1 cell CPT 10µM*, TDP1 cell noCPT inconclusive and TDP1 block 1%.
Cn1nc(C(=O)Nc2ccccc2C#N)c2c1-c1ccccc1SC2 was read as TDP1 cell CPT -15%, TDP1 cell noCPT 22% and TDP1 block 11%.
Screening CCc1nc2ccc(C(=O)N3CCN(C(C)=O)CC3)cn2c1N(CCC(C)C)CCN(C)C returned TDP1 cell CPT -13% and TDP1 cell noCPT -7%.
COc1ccccc1OCCCCNC(C)(C)C was read as RORgamma inh -20%, Gal4-VP16 FLuc -2%, TDP1 cell CPT 3%, TDP1 cell noCPT -1% and TDP1 block 6%.
For COc1ccccc1C(=O)NCCC(=O)N(C)Cc1cccs1 the results were TDP1 cell CPT -2%, TDP1 cell noCPT 3% and TDP1 block 0%.
COc1cccc(CNC(=O)C(=O)NCC(c2cccs2)S(=O)(=O)c2cccs2)c1 (stereo not drawn) was read as TDP1 cell CPT inconclusive, TDP1 cell noCPT 21µM* and TDP1 block -5%.
Screening CCOCN(C(=O)Cn1cnc2ccccc21)c1c(C)cccc1CC returned RORgamma inh -27%, Gal4-VP16 FLuc 2%, TDP1 cell CPT 21µM*, TDP1 cell noCPT 23µM* and TDP1 block 0%.
`O=C(/C=C/c1ccc(OCc2ccccc2)c(OCc2ccccc2)c1)c1cccnc1` gave RORgamma inh 20%, Gal4-VP16 FLuc 2%, TDP1 cell CPT inconclusive, TDP1 cell noCPT 12µM* and TDP1 block 5%.
COc1ccc(S(=O)(=O)N(C)C[C@H]2Oc3ccc(NC(=O)C4CCCCC4)cc3C(=O)N([C@H](C)CO)C[C@@H]2C)cc1 was read as TDP1 cell CPT -23%, TDP1 cell noCPT -27% and TDP1 block 0%.
Cc1c(C(=O)OCC(=O)N2CCCC2)cccc1[N+](=O)[O-] was read as RORgamma inh 15%, Gal4-VP16 FLuc 28%, TDP1 cell CPT -18%, TDP1 cell noCPT -3% and TDP1 block 10%.
CCN1CCN(C(=O)c2c(-c3c(F)cccc3Cl)noc2C)CC1 was read as RORgamma inh -2%, Gal4-VP16 FLuc 9%, TDP1 cell CPT -4%, TDP1 cell noCPT -21% and TDP1 block 8%.
`CN1CCN(C(=O)CCN2C(=O)/C(=C\c3ccccc3F)SC2=S)CC1` gave RORgamma inh 5.6µM*, Gal4-VP16 FLuc -17%, TDP1 cell CPT -104%, TDP1 cell noCPT inconclusive and TDP1 block 7%.
Screening COc1cccc(NC(=O)CCC2CCN(C(=O)c3ccc(C(C)=O)s3)CC2)c1 returned RORgamma inh -8%, Gal4-VP16 FLuc -9%, TDP1 cell CPT -19%, TDP1 cell noCPT 3% and TDP1 block 5%.
Screening COCCNC(=O)c1ccc(CSCc2cccc(Cl)c2)o1 returned RORgamma inh 40%, Gal4-VP16 FLuc 19%, TDP1 cell CPT inconclusive and TDP1 cell noCPT inconclusive.
For CC(NC(=O)CCc1nnc(-c2ccccc2)o1)c1ccccc1 (stereo not drawn) the results were RORgamma inh inconclusive, Gal4-VP16 FLuc -26%, TDP1 cell CPT 1%, TDP1 cell noCPT -1% and TDP1 block -6%.
